Experimental findings from PubChem BioAssay are described below.

Assay [1] can be described thus: inhibitors of TNFa-induced NFkB p65 translocation, primary screen, imaging, HUVEC, MLSMR starter and 10KST1 sets (AID 438;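 active = inhibition above 20% together with a positive visual image hit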;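 also: compound added about 3h40 before a 20 min TNFalpha stimulation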;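 as to inhibition: signal is the nuclear over cytoplasmic p65 intensity ratio per well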). The following applies: HUVEC TNFa-induced p65 nuclear translocation; cell count: measured here: nuclei count (cytotoxicity indicator), at 2.08 µM; inhibition: at 2 µM, stronger effect = higher value, 0% TNFa-plus-vehicle, 100% no-TNFa wells.
Assay [2] can be described thus: reduction of polyQ htt aggregates in cells – imaging, exon1htt(103Q)mCFP cells, high-content imaging, primary screen (AID 483;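 active = visual image review flags a hit and inhibition of aggregation exceeds 20%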;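 also: compound exposure lasted 3 days before fixation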;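 as to nuclei count: percent of the per-plate median nuclei count of sample wells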). The settings on record: exon1htt(103Q)mCFP cell line, aggregate imaging, at 2 µM; inhibition of aggregation: stronger effect = higher value; nuclei count: measured here: cell count, toxicity.
Assay [3] in a line: endothelial E-selectin expression blockers – imaging, HUVEC, immunofluorescence, MLSMR starter and 10KST1 sets, primary screen (AID 487;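 active = visually confirmed hit in the image check and inhibition above 20%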;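 as to inhibition: signal is fraction of cell area covered by stained E-selectin grains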;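 as to nuclei count: 100% = median nuclei count of all wells on the same plate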). The following applies: HUVEC TNFalpha-induced E-selectin immunofluorescence imaging, at 2 µM; inhibition: stronger effect = higher value; nuclei count: measured here: cell number, toxicity.
Assay [4] deals with Voltage-gated potassium channel subunit beta-2 (Rattus norvegicus) (UniProt P62483). As to the kind of experiment: inhibitors of rat Kvbeta2 reductase activity – biochemical, NADPH fluorescence, primary screen (AID 622;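 active = fluorescence slope higher than the sample average by over 3 SD, cut at about -0.22 in these data, passing the limit was not always enough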;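 also: slope of raw intensity against log time taken from 70 to 1610 s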). The settings on record: recombinant KvBeta, 4-cyanobenzaldehyde reduction, at 10 µM, stronger effect = higher value.
Chain of Voltage-gated potassium channel subunit beta-2 (Rattus norvegicus) (P62483 whole entry, looked up): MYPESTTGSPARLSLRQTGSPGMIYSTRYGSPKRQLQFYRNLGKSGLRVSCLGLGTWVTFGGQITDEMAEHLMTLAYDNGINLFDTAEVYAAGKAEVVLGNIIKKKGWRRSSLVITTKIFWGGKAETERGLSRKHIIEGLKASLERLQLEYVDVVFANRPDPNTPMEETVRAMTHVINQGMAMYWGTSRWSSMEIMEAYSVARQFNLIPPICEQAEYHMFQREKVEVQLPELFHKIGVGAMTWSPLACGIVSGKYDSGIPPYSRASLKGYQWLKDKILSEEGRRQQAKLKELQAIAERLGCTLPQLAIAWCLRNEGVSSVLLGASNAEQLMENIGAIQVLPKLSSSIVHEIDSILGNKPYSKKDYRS
The target is the same in assay [5]. As to the kind of experiment: enhancers of rat Kvbeta2 NADPH turnover – biochemical, NADPH fluorescence, primary screen (AID 623;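 active = NADPH fluorescence slope more negative than the mean of all samples by about 3 SD, 99.7% confidence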;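 also: fluorescence intensity change per second fitted from 20 to 320 s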). The settings on record: Recombinant KvBeta, NADPH fluorescence decrease slope, 10 min; at 10 µM; stronger effect = lower value.
Assay [6] has as its target Alpha-2C adrenergic receptor (Homo sapiens) (UniProt P18825). The assay is described as follows: compounds altering alpha2C-coupled GIRK flux – cell-based, HEK293 alpha2C/GIRK1/2, thallium flux, primary screen (AID 624;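 active = fluorescence slope after compound addition differing from the mean of all screened samples at 99.7% confidence, in either direction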;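 also: slope of fluorescence ratio to pre-addition baseline per second over 15 to 24 s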). The settings on record: thallium flux BTC fluorescence, at 10 µM, actives lie on both sides.
A short description of assay [7]: blockers of RIG-like receptor reporter activation – cell-based, Sendai virus stimulus, luciferase, 10K MLSCN set, TLR/RLR signaling modifier project, primary screen (AID 602276;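 active = inhibition at or above 50% at 10 µM; inactive = inhibition below 50%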;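 also: firefly luciferase from ISG56 promoter only with Renilla not read in this screen; 0% = Sendai virus plus DMSO and 100% = medium plus DMSO without virus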). The settings on record: HEK293 RL24 IRF3 luciferase reporter, at 10 µM, stronger effect = higher value. For orientation: In a reporter assay the amount or activity of a reporter protein is the signal.

A short description of assay [8]: TLR3 IRF3 reporter activation blockers – cell-based, poly I:C stimulus, luciferase, 10K MLSCN set, primary screen (AID 602277). The following applies: HEK293-TLR3 RL24 IRF3 luciferase reporter, at 10 µM, stronger effect = higher value.

Each structure is given as a SMILES string. The source made the active and inactive calls.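 The calls were made as follows, unless noted: active = inhibition of the reporter signal at or above 50%; inactive = inhibition below 50%.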

Chain of Alpha-2C adrenergic receptor (Homo sapiens) (P18825 whole entry, looked up): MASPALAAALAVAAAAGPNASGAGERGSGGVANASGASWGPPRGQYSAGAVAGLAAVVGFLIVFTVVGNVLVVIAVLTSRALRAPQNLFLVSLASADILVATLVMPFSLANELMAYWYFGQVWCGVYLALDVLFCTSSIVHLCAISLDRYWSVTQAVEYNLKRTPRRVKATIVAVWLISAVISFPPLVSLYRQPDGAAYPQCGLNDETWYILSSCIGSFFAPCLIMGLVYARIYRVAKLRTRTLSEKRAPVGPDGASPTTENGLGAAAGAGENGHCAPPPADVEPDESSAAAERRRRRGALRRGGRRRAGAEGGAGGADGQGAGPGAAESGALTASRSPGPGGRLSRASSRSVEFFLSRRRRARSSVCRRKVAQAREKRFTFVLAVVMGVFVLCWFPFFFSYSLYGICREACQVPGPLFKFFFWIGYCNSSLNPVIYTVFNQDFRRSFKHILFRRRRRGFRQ

As a reminder, the inhibition is the drop in the measured response relative to a control, in per cent. Take `CCCc1cc(C(=O)Nc2sc(C)c(C)c2C(=O)OCC)no1`: in assay [1], the cell count is 856. Moreover, the inhibition in assay [1] was 2.3% (inactive); in assay [3], -79.7% (inactive); in assay [7], 8.68% (inactive); in assay [8] it was 31.8% (inactive). In assay [2], the inhibition of aggregation is 2.1% (inactive). Further, the nuclei count in assay [2] worked out at 126%; in assay [3], 114%. For the same compound, the fluorescence slope in assay [4] is -0.229 (inactive). Further, the NADPH fluorescence slope in assay [5] is -5.5e-06 (inactive). Also, in assay [6], the slope was 0.00716 (inactive).

Consider `CCOC(=O)c1c(C)n(C)c2c(C)cc(O)c(OC(C)=O)c12`, for which, in assay [1], the cell count came out at 292. Also, the inhibition is -5% (inactive) in assay [1], -12.4% (inactive) in assay [3], 4.23% (inactive) in assay [7] and -2.25% (inactive) in assay [8]. Also, in assay [2], the inhibition of aggregation was -6.8% (inactive). In addition, the nuclei count is 96.7% in assay [2] and 109% in assay [3]. Also, the fluorescence slope in assay [4] is -0.467 (inactive). In addition, in assay [5], the NADPH fluorescence slope is -7.1e-06 (inactive). The slope in assay [6] was 0.00417 (inactive).

With `N#CC1=C(N)N(c2ccccc2)C(c2ccco2)C1(C#N)C#N` (centres undefined), the cell count in assay [1] came to 322. In addition, the inhibition in assay [1] was 2% (inactive); in assay [3], 3.9% (inactive); in assay [7], 1.35% (inactive); in assay [8] it was 9.78% (inactive). In addition, the inhibition of aggregation in assay [2] is -3.9% (inactive). Besides, the nuclei count in assay [2] turned out to be 103%; in assay [3], 107%. Further, the fluorescence slope in assay [4] is -0.427 (inactive). Also, the NADPH fluorescence slope in assay [5] was -1.7e-05 (inactive). Further, the slope in assay [6] was 0.00559 (inactive).

`CCCCn1c(SCC(=O)Nc2ccc(OC)cc2)nc2ccc(N3CCOCC3)cc2c1=O`: the cell count in assay [1] is 508. Also, the inhibition in assay [1] is -0.6% (inactive); in assay [3] it was -3.4% (inactive); in assay [7], 11.2% (inactive); in assay [8], 13.1% (inactive). Also, the inhibition of aggregation in assay [2] is 20.8% (inactive). In addition, the nuclei count in assay [2] came out at 44.4%; in assay [3], 103%. Moreover, the fluorescence slope in assay [4] is -0.407 (inactive). In addition, the NADPH fluorescence slope in assay [5] was 6.3e-06 (inactive). Besides, the slope in assay [6] is 0.00425 (inactive).

On to `COc1ccc(C2C=C(c3ccccc3)Nc3ncnn32)cc1` (centres undefined), for which the cell count in assay [1] was found to be 558. For the same compound, the inhibition is -20.9% (inactive) in assay [1], -15.1% (inactive) in assay [3], 5.64% (inactive) in assay [7] and -14.5% (inactive) in assay [8]. Besides, the inhibition of aggregation in assay [2] is -12.6% (inactive). Further, the values for the nuclei count in assay [2] and in assay [3] were 105% and 110%, respectively. Further, in assay [4], the fluorescence slope was -0.0904 (active). Further, in assay [5], the NADPH fluorescence slope was 4.2e-06 (inactive). Besides, in assay [6], the slope is 0.00603 (inactive).

Take `Cc1cc(C(=O)Cn2cncn2)c(C)n1CCc1ccc(F)cc1`: in assay [1], the cell count amounted to 453. Besides, the inhibition is -2.5% (inactive) in assay [1], -92.9% (inactive) in assay [3], 0.317% (inactive) in assay [7] and 16.3% (inactive) in assay [8]. Moreover, the inhibition of aggregation in assay [2] is 0.8% (inactive). Also, the figures for the nuclei count in assay [2] and in assay [3] were 91.7% and 98.5%, respectively. The fluorescence slope in assay [4] was -0.48 (inactive). Moreover, the NADPH fluorescence slope in assay [5] is -4e-05 (inactive). For the same compound, the slope in assay [6] is 0.00641 (inactive).

Turning to `CC(=O)Nc1cc(NC(C)=O)cc(C(=O)OCC(=O)N2CC(C)OC(C)C2)c1` (centres undefined), the cell count in assay [1] came to 492. In addition, the inhibition is -3.9% (inactive) in assay [1], 6.9% (inactive) in assay [3], 6% (inactive) in assay [7] and 8.11% (inactive) in assay [8]. The inhibition of aggregation in assay [2] was 22.1% (inactive). The values for the nuclei count in assay [2] and in assay [3] were 104% and 109%, respectively. Further, the fluorescence slope in assay [4] is -0.299 (inactive). Besides, the NADPH fluorescence slope in assay [5] is -4.8e-05 (inactive). The slope in assay [6] was 0.00487 (inactive).

As for `Cc1c(C(=O)Nc2nnc(C(F)(F)F)s2)oc2ccccc12`, the cell count in assay [1] was 778. The inhibition was -8.8% (inactive) in assay [1], -57.7% (inactive) in assay [3], -13.9% (inactive) in assay [7] and -95.9% (inactive) in assay [8]. Besides, the inhibition of aggregation in assay [2] was -7.7% (inactive). For the same compound, the values for the nuclei count in assay [2] and in assay [3] were 121% and 108%, respectively. The fluorescence slope in assay [4] was -0.419 (inactive). In assay [5], the NADPH fluorescence slope is 2.3e-05 (inactive). Moreover, in assay [6], the slope was 0.00814 (inactive).

In the case of `COc1ccc(C(=O)COC(=O)CCn2nnc(-c3cccs3)n2)cc1`, in assay [1], the cell count stood at 237. Besides, the inhibition is 2.2% (inactive) in assay [1], 56.4% (inactive) in assay [3], -6.55% (inactive) in assay [7] and -7.1% (inactive) in assay [8]. Besides, the inhibition of aggregation in assay [2] is 20% (inactive). The figures for the nuclei count in assay [2] and in assay [3] were 78.6% and 73.7%, respectively. Further, the fluorescence slope in assay [4] is -0.426 (inactive). For the same compound, the NADPH fluorescence slope in assay [5] was 1.6e-05 (inactive). For the same compound, the slope in assay [6] was 0.00571 (inactive).

As to `CCn1cc(C(=O)NCCCOC)c(=O)c2cc(S(=O)(=O)N(C)C)ccc21`, the cell count in assay [1] amounted to 693. The inhibition is -5% (inactive) in assay [1], -42.6% (inactive) in assay [3], 4.09% (inactive) in assay [7] and 31.3% (inactive) in assay [8]. Moreover, the inhibition of aggregation in assay [2] is 6% (inactive). For the same compound, the nuclei count was 82.6% in assay [2] and 112% in assay [3]. For the same compound, the fluorescence slope in assay [4] is -0.418 (inactive). The NADPH fluorescence slope in assay [5] was 3.3e-05 (inactive). Also, the slope in assay [6] was 0.00533 (inactive).

As for `Cc1[nH]c(=O)[nH]c(=O)c1S(=O)(=O)N1CCCC(C(=O)NCc2ccco2)C1` (centres undefined), the cell count in assay [1] stood at 377. The inhibition was -2.8% (inactive) in assay [1], -48.3% (inactive) in assay [3], -2.81% (inactive) in assay [7] and 24.8% (inactive) in assay [8]. The inhibition of aggregation in assay [2] is -4.9% (inactive). The results for the nuclei count in assay [2] and in assay [3] were 104% and 106%, respectively. Further, the fluorescence slope in assay [4] was -0.402 (inactive). Besides, the NADPH fluorescence slope in assay [5] was -2.3e-05 (inactive). The slope in assay [6] is 0.00332 (inactive).

`CCc1ccccc1NC(=O)C(CC)Sc1nc2cc3c(cc2c(=O)n1Cc1ccco1)OCO3` (centres undefined): the cell count in assay [1] is 486. Besides, the inhibition was 9.8% (inactive) in assay [1], -3.3% (inactive) in assay [3], 16.3% (inactive) in assay [7] and 22.3% (inactive) in assay [8]. Also, in assay [2], the inhibition of aggregation was -21.1% (inactive). In addition, the nuclei count in assay [2] worked out at 115%; in assay [3], 105%. For the same compound, in assay [4], the fluorescence slope is -0.494 (inactive). Further, the NADPH fluorescence slope in assay [5] is -1.8e-05 (inactive). Also, the slope in assay [6] is 0.00667 (inactive).

Regarding `CCOC(=O)C1=C(N)OC2=C(C(=O)CC(C)(C)C2)C1c1ccoc1` (centres undefined), in assay [1], the cell count was 774. Besides, the inhibition in assay [1] is -12.9% (inactive); in assay [3], -15.3% (inactive); in assay [7] it was 3.82% (inactive); in assay [8], 7.84% (inactive). Besides, the inhibition of aggregation in assay [2] is -14.6% (inactive). In addition, the nuclei count was 78.3% in assay [2] and 110% in assay [3]. For the same compound, the fluorescence slope in assay [4] was -0.418 (inactive). Also, the NADPH fluorescence slope in assay [5] was -4e-05 (inactive). For the same compound, the slope in assay [6] is 0.00368 (inactive).

Consider `Nc1c(N2CCCCC2)c(=O)[nH]c(=O)n1-c1ccccc1`, for which the cell count in assay [1] was found to be 751. Moreover, the inhibition in assay [1] was 2.4% (inactive); in assay [3], -0.1% (inactive); in assay [7], -4.05% (inactive); in assay [8], -5.22% (inactive). Besides, the inhibition of aggregation in assay [2] was 3% (inactive). Also, the nuclei count in assay [2] is 106%; in assay [3], 109%. In addition, the fluorescence slope in assay [4] is -0.456 (inactive). In addition, the NADPH fluorescence slope in assay [5] was 4.1e-05 (inactive). The slope in assay [6] is 0.00376 (inactive).
